Only some compounds are listed: those with a hit (about 3.1% of all), similar ones and a draw of the others.
Rin1 Abl inh: inhibitors of Rin1-Abl protein binding, primary screen, biochemical, TR-FRET | inhibition, % at 7.35 µM | 360,000 tested, 0.4% active | AID 588664, 2011; in the data active = inhibition above about 5%, passing the limit was not always enough
UHRF1 binding: UHRF1 methylated DNA binding inhibitors, primary screen, counter-screen for MBD2 inhibitor project, biochemical, TR-FRET, human UHRF1, single concentration; E3 ubiquitin-protein ligase UHRF1 (Homo sapiens), Q96T88; UHRF1 binding to methylated oligo; inhibition, % at 4.4 µM; 370,000 tested, 0.75% active; AID 687016, 2013;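 note: UHRF1 SRA domain binding a hemimethylated CpG hairpin DNA probe; 0% = median of test compound wells and 100% = reference inhibitor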
Target sequence (Q96T88 whole entry, looked up, the tested form may be a part): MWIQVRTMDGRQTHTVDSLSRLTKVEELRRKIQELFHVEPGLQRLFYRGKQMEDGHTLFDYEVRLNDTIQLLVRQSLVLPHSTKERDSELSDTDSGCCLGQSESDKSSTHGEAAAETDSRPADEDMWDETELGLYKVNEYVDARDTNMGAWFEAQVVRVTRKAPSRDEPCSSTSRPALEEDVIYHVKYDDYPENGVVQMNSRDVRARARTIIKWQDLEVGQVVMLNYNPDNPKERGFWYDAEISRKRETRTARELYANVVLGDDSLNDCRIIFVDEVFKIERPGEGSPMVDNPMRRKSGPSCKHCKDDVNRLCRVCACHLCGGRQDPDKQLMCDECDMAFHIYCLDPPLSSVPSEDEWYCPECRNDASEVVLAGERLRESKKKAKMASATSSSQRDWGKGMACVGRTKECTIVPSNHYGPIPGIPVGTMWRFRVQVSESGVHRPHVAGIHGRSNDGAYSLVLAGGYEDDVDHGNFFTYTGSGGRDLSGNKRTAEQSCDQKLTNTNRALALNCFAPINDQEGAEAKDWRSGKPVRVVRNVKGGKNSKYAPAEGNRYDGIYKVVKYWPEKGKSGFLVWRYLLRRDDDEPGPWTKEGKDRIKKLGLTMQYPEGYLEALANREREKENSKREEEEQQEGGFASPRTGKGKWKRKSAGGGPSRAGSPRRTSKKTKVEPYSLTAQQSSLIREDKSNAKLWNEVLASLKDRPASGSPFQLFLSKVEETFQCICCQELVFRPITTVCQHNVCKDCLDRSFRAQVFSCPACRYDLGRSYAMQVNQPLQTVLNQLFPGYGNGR
KLK7 zymogen act: proKLK7 zymogen activators, primary screen, biochemical, fluorescence intensity; Kallikrein-7 (Homo sapiens), P49862; purified proKLK7, EDANS-DABCYL substrate fluorescence; 100% is mature enzyme control, 0% vehicle; activation, % at 7 µM; 370,000 tested, 0.9% active;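 active = activation above the mean of all tested compounds plus 3 SD, computed per campaign excluding outliers beyond control limits, cut at about 13% in these data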
LEDGF integ inh: blockers of LEDGF/p75-dependent integrase strand transfer – biochemical, TR-FRET, high throughput, primary screen; 370,000 tested, 0.64% active; AID 743269, 2014; inhibition, % at 3.7 µM; TR-FRET IN-LEDGF/p75 DNA integration, Eu/Cy5;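 active = inhibition above the screen-wide mean plus 3 SD, cut at about 13% in these data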;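 note: signal is the Cy5 over europium emission ratio at 671 and 618 nm; 0% = plate median of compound wells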
MBD2 inh: inhibitors of MBD2 binding to methylated DNA, primary screen, biochemical, TR-FRET, DNA-binding domain, human. Methyl-CpG-binding domain protein 2 (Homo sapiens), Q9UBB5. MBD2 binding to methylated oligonucleotide. inhibition, % at 4.4 µM. 370,000 tested, 0.31% active. AID 686964, 2013; in the data active = inhibition above about 13%
Neddylation inh: inhibitors of cullin neddylation, primary screen, biochemical, TR-FRET, uHTS, NAE and Ubc12 | NEDD8-conjugating enzyme Ubc12 (Homo sapiens) + NEDD8-activating enzyme E1 regulatory … | 360,000 tested, 0.58% active | calls only at 25 µM | AID 651699, 2012; in the data active = inhibition above about 36%
UHRF1 DNA bind: UHRF1 methylated DNA binding inhibitors, counter-screen for MBD2 inhibitor project, biochemical, TR-FRET, human UHRF1; UHRF1 binding to methylated oligonucleotide; inhibition, % at 4.4 µM; 1,000 tested, 25% active; shares compounds with MBD2 inh;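 note: UHRF1 SRA domain binding a labeled hemimethylated CpG hairpin DNA; 0% = vehicle only and 100% = reference inhibitor with vehicle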
MBD2 confirm: inhibitors of MBD2 binding to methylated DNA, confirmation, biochemical, TR-FRET, DNA-binding domain, human; shares compounds with MBD2 inh; TR-FRET MBD2-DBD binding to methylated oligonucleotide; inhibition, % at 4.4 µM; 1,000 tested, 26% active; AID 720531, 2013; in the data active = inhibition above about 14%
An asterisk follows results filed as active. Cut-off read from the data, not from the text of the source, unless noted: active = inhibition above about 21%; inactive = the rest.

For O=C(NCC(c1cccs1)N1CCOCC1)c1cn(-c2ccccc2)nc1-c1ccc(Cl)cc1 (configuration not stated) the results were Rin1 Abl inh -0.1, UHRF1 binding -5.1, KLK7 zymogen act -0.1, LEDGF integ inh 4.0, MBD2 inh 14.1*, Neddylation inh inactive, UHRF1 DNA bind 7.4 and MBD2 confirm 2.8.
`Cc1cc(C)c(C#N)c(SCC(=O)Nc2ccc(S(=O)(=O)Nc3ncccn3)cc2)n1` gave Rin1 Abl inh -4.0, UHRF1 binding 0.6, KLK7 zymogen act 3.1, LEDGF integ inh 0.4, MBD2 inh 18.0*, Neddylation inh inactive, UHRF1 DNA bind 11.8 and MBD2 confirm 3.1.
Screening COc1ccc2[nH]c3c(c2c1)CCN1C(=O)C(CC(=O)NCc2ccc(OC)c(OC)c2)C[C@H](C(=O)N2CCOCC2)[C@@]31C (some centres not stated) returned Rin1 Abl inh 0.4, UHRF1 binding -0.3, KLK7 zymogen act 0.4, LEDGF integ inh 6.2, MBD2 inh -2.4 and Neddylation inh inactive.
Screening COCN(C#N)c1nc(OC)nc(OC)n1 returned Rin1 Abl inh 2.0, UHRF1 binding 2.7, KLK7 zymogen act -0.7, LEDGF integ inh 1.1, MBD2 inh 2.7 and Neddylation inh inactive.
`Cc1c(Nc2c3ccccc3nc3ccccc23)c(=O)n(-c2ccccc2)n1C` gave Rin1 Abl inh -5.2, UHRF1 binding -2.4, KLK7 zymogen act 6.4, LEDGF integ inh -4.0, MBD2 inh 24.4*, Neddylation inh inactive, UHRF1 DNA bind 0.6 and MBD2 confirm -5.4.
`CCOC(=O)c1cc2c(=O)n3ccccc3nc2n(C)c1=NC(=O)c1c(-c2c(F)cccc2Cl)noc1C` gave Rin1 Abl inh -2.8, UHRF1 binding -0.4, KLK7 zymogen act 3.8, LEDGF integ inh 2.2 and MBD2 inh -3.7.
`COc1cc(NC(=O)C2CCCO2)c(OC)cc1NC(=O)c1ccccc1` (configuration not stated) gave Rin1 Abl inh -1.1, UHRF1 binding -2.2, KLK7 zymogen act 0.6, LEDGF integ inh -3.5, MBD2 inh 19.1*, Neddylation inh inactive, UHRF1 DNA bind 5.9 and MBD2 confirm 0.9.
`COC(=O)[C@]1(C)CN(C(=O)OC(C)(C)C)C2=C1C(=O)C[C@](C)(C(=O)OC(C)(C)C)C2` gave UHRF1 binding -3.0, KLK7 zymogen act -0.3, LEDGF integ inh -2.0 and MBD2 inh 0.6.
For CCCCOc1ccc(C(=O)Nc2ccc(N3CCN(C(=O)C(C)C)CC3)cc2)cc1 the results were Rin1 Abl inh 3.7, UHRF1 binding -1.9, KLK7 zymogen act -0.4, LEDGF integ inh 0.5, MBD2 inh 33.0*, Neddylation inh inactive, UHRF1 DNA bind 7.5 and MBD2 confirm 3.8.
`COCCn1c(=N)c(C(=O)NCc2ccco2)cc2c(=O)n3ccccc3nc21` gave Rin1 Abl inh -2.8, UHRF1 binding -6.0, KLK7 zymogen act 7.0, LEDGF integ inh -1.3 and MBD2 inh -7.7.
Screening Cc1ccc(CNC(=O)c2cc3c(=O)n4ccccc4nc3n(CC3CCCO3)c2=N)cc1 (configuration not stated) returned Rin1 Abl inh -3.1.
`CCOc1ccc(CCNC(=O)COC(=O)c2oc3ccccc3c2COC)cc1OCC` gave Rin1 Abl inh 2.2, UHRF1 binding 1.6, KLK7 zymogen act -0.3, LEDGF integ inh 2.3, MBD2 inh -1.9 and Neddylation inh inactive.

Source: PubChem BioAssay (several laboratories)
